The values that follow come from PubChem BioAssay (NCATS).

Records with an inconclusive call do not appear. Entries that show only a call come without a potency. A number with no mark means an inactive call. Active and inactive are the calls of the source. Calls follow the shape of the dose curve; as a rule, active = well fitted curve in the direction sought with a large enough effect; inconclusive = small, poorly fitted or top-dose-only effect, or another doubt; inactive = no such curve, though single readings can be large; an effect the other way counts as inactive or inconclusive. Where a SMILES comes first, the peptide text is derived from it. The star is where a group is joined. AMC = Cc1cc(=O)oc2cc(N*)ccc12; Cbz = O=C(OCc1ccccc1)*; PhAc = O=C(Cc1ccccc1)*
Also: nearly all actives have a fitted effect of over 70% in size.

One test in a line: Primary qHTS for inhibitors of nuclear receptor binding SET domain protein 2 (NSD2) in an isogenic RCH-ACV NSD2 p.E1099K mutant (9B) (AID 1645876). The note with it: RCH-ACV NSD2 E1099K (9B) viability, CellTiter-Glo, 72 h; series mostly up to 44.9 µM. (Quantitative high-throughput screening tests each substance at several concentrations.)
For the molecule `COc1c2cc(c(O[C@@H]3O[C@H](CO)[C@@H](O)[C@H](O)[C@H]3O)c1OC)CCCCC(O)CCc1ccc(O)c-2c1` (some centres not stated), the Potency result is “inactive”.

With `O=C(O)CC1CCC(c2ccc(NC(=O)c3nnc(Nc4ccc(F)c(F)c4)o3)cc2)CC1` (configuration not stated), the Potency entry was “inactive”.

Regarding `COc1cc(Nc2ccc([N+](=O)[O-])cc2C(=O)O)cc2ccccc12`, the Potency result is “inactive”.

For `Nc1ncnc2c1ncn2[C@H]1O[C@@H](C(=O)N2CCN(CC(=O)Nc3cccc4c3CNC4=O)CC2)[C@H](O)[C@@H]1O`, the Potency entry was “inactive”.

For `COc1cc(/C=C/C(=O)O[C@H]2[C@@H]3C=CO[C@@H](O[C@@H]4O[C@H](CO)[C@@H](O)[C@H](O)[C@H]4O)[C@@H]3[C@@]3(CO)O[C@@H]23)ccc1O`, the Potency entry was “inactive”.

With `CCOC(=O)CNC(=O)[C@@H]1CCCN1C(=O)Cc1ccccc1` (PhAc-Pro-Gly-OEt), the Potency result is “inactive”.

As to `CS(=O)(=O)c1ccccc1N1CCN(c2nc3c(c(=O)[nH]2)CSCC3)CC1`, the Potency entry is “inactive”.

In the case of `C=C1CC/C=C(/CO)C(=O)C[C@@H]2[C@@H]1C[C@@]2(C)COC(C)=O`, the Potency entry is “inactive”.

With `CC1=CC(=O)C(=C(C)C)CC2C(C)(O)CCC12O` (configuration not stated), the Potency result was “inactive”.

For `COc1ccc(S(=O)(=O)Nc2nc(-c3cccc([N+](=O)[O-])c3)cs2)cc1OC`, the Potency result was “inactive”.

Turning to `COc1cn(-c2ccc(-n3cccn3)cc2F)nc(-c2ccnn2-c2ccccc2)c1=O`, the Potency result was “inactive”.

For `O=[N+]([O-])c1cc(Cl)ccc1S(=O)(=O)N1CCN(Cc2ccccc2)CC1`, the Potency result was “inactive”.

For `COc1cc(/C=C/C(=O)OCC2OC(OC3(CO)OC(CO)C(O)C3O)C(O)C(O)C2O)ccc1O` (configuration not stated), the Potency result is “inactive”.

As for `CC(=O)OC1CC(=O)C2(C)C3CC4=C(OC(C)CC4=O)OC3(C)CCC2C1(C)C` (configuration not stated), the Potency entry was “inactive”.

In the case of `Cc1cc(=O)oc2cc(NC(=O)[C@H](CCC(=O)O)NC(=O)[C@H](CC(C)C)NC(=O)[C@H](CC(C)C)NC(=O)OCc3ccccc3)ccc12` (Cbz-Leu-Leu-Glu-{AMC}), the Potency result was “inactive”.

Take `CC1(CO)CC(O)C2(C)CCC3(C)C(=CCC4C5(C=O)CCC(OC6OC(C(=O)O)C(O)C(O)C6OC6OC(C(=O)O)C(O)C(O)C6O)C(C)(C)C5CCC43C)C2C1` (configuration not stated): the activity change, negative = viability loss was -5.71% [at 9.23 µM].

In the case of `CC(=O)c1c(C)cccc1O[C@@H]1O[C@H](CO)[C@@H](O)[C@H](O)[C@H]1O`, the Potency result is “inactive”.

For `Cc1ccccc1NC(=O)Nc1ccc(CN2C(=O)N([C@@H](CC(C)C)C(=O)N[C@@H](CC(=O)O)c3ccccc3)C(=O)C2(C)C)cc1`, the Potency entry was “inactive”.

The next test is described as follows: Primary qHTS for inhibitors of nuclear receptor binding SET domain protein 2 (NSD2) in an RCH-ACV wild type WT cells (2C) (AID 1645877). Also: potency is read from the fitted curve at half-maximal effect. The note with it: RCH-ACV (leukaemia line) NSD2 WT (2C) viability, CellTiter-Glo, 72 h; series mostly up to 44.9 µM.
In the case of `CC1(C)CC[C@]2(C(=O)O)CC[C@]3(C)C(=CCC4[C@@]5(C)C[C@H](O)[C@H](O[C@@H]6O[C@H](CO)[C@@H](O)[C@H](O)[C@H]6O)[C@@](C)(CO)C5[C@H](O)C[C@]43C)[C@@H]2C1` (some centres not stated), the Potency entry is “inactive”.

On to `CC1=C[C@H]2[C@@H](CC1=O)[C@H](C)C[C@H](O)[C@H]2C(C)C`, for which the Potency entry is “inactive”.

For the molecule `Cc1ccc(Nc2nnc(-c3ccc([N+](=O)[O-])cc3)o2)cc1Cl`, the Potency entry is “inactive”.

Regarding `COc1c2cc(c(O[C@@H]3O[C@H](CO)[C@@H](O)[C@H](O)[C@H]3O)c1OC)CCCCC(O)CCc1ccc(O)c-2c1` (some centres not stated), the Potency entry was “inactive”.

Consider `C=C(CO)C(=O)O[C@H]1C[C@@]23O[C@@H]2CC/C(=C/[C@H]2OC(=O)C(=C)[C@H]12)CO[C@H]3O`, for which the Potency was 8.98 µM (active).

Regarding `C/C=C/C=C/C1=C2C(=O)C3(C)C4C(C(=O)CC(O)/C=C/C)=C(O1)C1(C)C2C2(C)OC1(O)C4(C)OC23O` (configuration not stated), the Potency is 7.96 µM (active).

`COC(=O)/C=C/c1ccc(O[C@@H]2O[C@H](CO)[C@@H](O)[C@H](O)[C@H]2O)cc1`: the Potency is 8.01 µM (active).

`O=C(O)CC1CCC(c2ccc(NC(=O)c3nnc(Nc4ccc(F)c(F)c4)o3)cc2)CC1` (configuration not stated): the Potency result was “inactive”.

With `COc1cc(Nc2ccc([N+](=O)[O-])cc2C(=O)O)cc2ccccc12`, the Potency result was “inactive”.

`Nc1ncnc2c1ncn2[C@H]1O[C@@H](C(=O)N2CCN(CC(=O)Nc3cccc4c3CNC4=O)CC2)[C@H](O)[C@@H]1O`: the Potency result was “inactive”.

For `COc1cc(/C=C/C(=O)O[C@H]2[C@@H]3C=CO[C@@H](O[C@@H]4O[C@H](CO)[C@@H](O)[C@H](O)[C@H]4O)[C@@H]3[C@@]3(CO)O[C@@H]23)ccc1O`, the Potency result is “inactive”.

Consider `CCOC(=O)CNC(=O)[C@@H]1CCCN1C(=O)Cc1ccccc1` (PhAc-Pro-Gly-OEt), for which the Potency entry was “inactive”.

Regarding `CS(=O)(=O)c1ccccc1N1CCN(c2nc3c(c(=O)[nH]2)CSCC3)CC1`, the Potency result was “inactive”.

As to `CC1=CC(=O)C(=C(C)C)CC2C(C)(O)CCC12O` (configuration not stated), the Potency result was “inactive”.

Turning to `COc1ccc(S(=O)(=O)Nc2nc(-c3cccc([N+](=O)[O-])c3)cs2)cc1OC`, the Potency entry was “inactive”.

As to `OC[C@H]1O[C@@H](Oc2cc(O)cc(-c3cc4ccc(O[C@@H]5O[C@H](CO)[C@@H](O)[C@H](O)[C@H]5O)cc4o3)c2)[C@H](O)[C@@H](O)[C@@H]1O`, the Potency entry is “inactive”.

As for `COc1cn(-c2ccc(-n3cccn3)cc2F)nc(-c2ccnn2-c2ccccc2)c1=O`, the Potency result is “inactive”.

Take `O=[N+]([O-])c1cc(Cl)ccc1S(=O)(=O)N1CCN(Cc2ccccc2)CC1`: the Potency result is “inactive”.

As for `CCC(=O)OCC(=O)[C@@]1(OC(=O)CC)[C@@H](C)C[C@H]2[C@@H]3CCC4=CC(=O)C=C[C@]4(C)[C@@]3(F)[C@@H](O)C[C@@]21C`, the Potency was 0.0073 µM (active).

`COc1cc(/C=C/C(=O)OCC2OC(OC3(CO)OC(CO)C(O)C3O)C(O)C(O)C2O)ccc1O` (configuration not stated): the Potency result was “inactive”.

`C=C(C(=O)OC)[C@]12O[C@@](C)(CC[C@@]3(O)/C(=C\C)C(=O)O[C@]3(C)C[C@@H]1OC(=O)C(CO)CN1CCCC1C(=O)O)CC2=O` (some centres not stated): the Potency is 6.82 µM (active).

For the molecule `CC(=O)OC1CC(=O)C2(C)C3CC4=C(OC(C)CC4=O)OC3(C)CCC2C1(C)C` (configuration not stated), the Potency result is “inactive”.

Take `Cc1cc(=O)oc2cc(NC(=O)[C@H](CCC(=O)O)NC(=O)[C@H](CC(C)C)NC(=O)[C@H](CC(C)C)NC(=O)OCc3ccccc3)ccc12` (Cbz-Leu-Leu-Glu-{AMC}): the Potency result was “inactive”.

Regarding `CC1(CO)CC(O)C2(C)CCC3(C)C(=CCC4C5(C=O)CCC(OC6OC(C(=O)O)C(O)C(O)C6OC6OC(C(=O)O)C(O)C(O)C6O)C(C)(C)C5CCC43C)C2C1` (configuration not stated), the activity change, negative = cell killing was -0.213% [at 9.23 µM].

For `CC(=O)c1c(C)cccc1O[C@@H]1O[C@H](CO)[C@@H](O)[C@H](O)[C@H]1O`, the Potency result was “inactive”.

`Cc1ccccc1NC(=O)Nc1ccc(CN2C(=O)N([C@@H](CC(C)C)C(=O)N[C@@H](CC(=O)O)c3ccccc3)C(=O)C2(C)C)cc1`: the Potency entry is “inactive”.

For the molecule `C/C=C(\C)C(=O)O[C@H]1C=CC(=O)O[C@H]1/C=C/[C@H](O)[C@@H](C)O`, the Potency is 23 µM (active).

In the case of `C/C=C1/CC2C(=O)Nc3cc(O)c(OC)cc3C(=O)N2C1` (configuration not stated), the Potency is 10.1 µM (active).

With `C/C=C(\C)C(=O)OC1C2(O)CC3=C4CC(=O)OC(c5ccoc5)C4(C)CCC3C(C)(C2=O)C(C(OC(C)=O)C(=O)OC)C1(C)C` (configuration not stated), the Potency was 3.83 µM (active).
